Reference: ChEMBL document CHEMBL2218924, “A broad activity screen in support of a chemogenomic map for kinase signalling research and drug discovery” (Biochem J, 2013)

How the values were obtained:
[1] = target: T1, Serine/threonine-protein kinase 17A (Homo sapiens) (UniProt Q9UEE5); conditions: at 10 µM
T1 sequence (whole entry): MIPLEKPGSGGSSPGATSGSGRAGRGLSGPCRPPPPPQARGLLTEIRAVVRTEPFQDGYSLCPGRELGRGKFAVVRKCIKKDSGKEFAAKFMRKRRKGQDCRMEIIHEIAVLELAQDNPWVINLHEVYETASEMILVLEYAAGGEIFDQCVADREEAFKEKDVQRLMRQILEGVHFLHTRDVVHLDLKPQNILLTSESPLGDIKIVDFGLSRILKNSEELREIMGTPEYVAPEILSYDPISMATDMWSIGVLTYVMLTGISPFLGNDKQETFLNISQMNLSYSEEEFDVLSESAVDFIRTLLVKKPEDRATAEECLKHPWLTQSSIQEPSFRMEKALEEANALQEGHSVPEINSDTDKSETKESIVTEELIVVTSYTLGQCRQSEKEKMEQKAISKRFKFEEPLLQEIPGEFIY

[2] = target: T2, Dual specificity tyrosine-phosphorylation-regulated kinase 2 (Homo sapiens) (UniProt Q92630); conditions: at 1 µM
T2 sequence (whole entry): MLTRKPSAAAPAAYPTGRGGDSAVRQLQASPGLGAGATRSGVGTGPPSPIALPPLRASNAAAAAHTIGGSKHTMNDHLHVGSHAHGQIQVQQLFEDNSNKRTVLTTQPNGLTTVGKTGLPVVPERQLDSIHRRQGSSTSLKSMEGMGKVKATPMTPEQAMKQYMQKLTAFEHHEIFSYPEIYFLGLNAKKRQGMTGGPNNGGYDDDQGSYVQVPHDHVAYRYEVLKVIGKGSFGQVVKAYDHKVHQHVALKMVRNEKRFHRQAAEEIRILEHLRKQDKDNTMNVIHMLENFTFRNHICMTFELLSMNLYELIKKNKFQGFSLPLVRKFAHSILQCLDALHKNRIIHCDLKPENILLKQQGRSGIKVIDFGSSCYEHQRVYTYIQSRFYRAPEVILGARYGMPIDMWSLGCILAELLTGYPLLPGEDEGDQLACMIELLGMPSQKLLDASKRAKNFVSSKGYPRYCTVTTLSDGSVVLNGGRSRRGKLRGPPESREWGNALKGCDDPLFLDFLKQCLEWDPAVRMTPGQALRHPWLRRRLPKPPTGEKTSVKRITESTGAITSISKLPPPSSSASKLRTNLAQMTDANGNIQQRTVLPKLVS

[3] = target: T2, Dual specificity tyrosine-phosphorylation-regulated kinase 2 (Homo sapiens); conditions: at 10 µM
[4] = target: T3, Ephrin type-A receptor 1 (Homo sapiens) (UniProt P21709); conditions: at 1 µM
T3 sequence (whole entry): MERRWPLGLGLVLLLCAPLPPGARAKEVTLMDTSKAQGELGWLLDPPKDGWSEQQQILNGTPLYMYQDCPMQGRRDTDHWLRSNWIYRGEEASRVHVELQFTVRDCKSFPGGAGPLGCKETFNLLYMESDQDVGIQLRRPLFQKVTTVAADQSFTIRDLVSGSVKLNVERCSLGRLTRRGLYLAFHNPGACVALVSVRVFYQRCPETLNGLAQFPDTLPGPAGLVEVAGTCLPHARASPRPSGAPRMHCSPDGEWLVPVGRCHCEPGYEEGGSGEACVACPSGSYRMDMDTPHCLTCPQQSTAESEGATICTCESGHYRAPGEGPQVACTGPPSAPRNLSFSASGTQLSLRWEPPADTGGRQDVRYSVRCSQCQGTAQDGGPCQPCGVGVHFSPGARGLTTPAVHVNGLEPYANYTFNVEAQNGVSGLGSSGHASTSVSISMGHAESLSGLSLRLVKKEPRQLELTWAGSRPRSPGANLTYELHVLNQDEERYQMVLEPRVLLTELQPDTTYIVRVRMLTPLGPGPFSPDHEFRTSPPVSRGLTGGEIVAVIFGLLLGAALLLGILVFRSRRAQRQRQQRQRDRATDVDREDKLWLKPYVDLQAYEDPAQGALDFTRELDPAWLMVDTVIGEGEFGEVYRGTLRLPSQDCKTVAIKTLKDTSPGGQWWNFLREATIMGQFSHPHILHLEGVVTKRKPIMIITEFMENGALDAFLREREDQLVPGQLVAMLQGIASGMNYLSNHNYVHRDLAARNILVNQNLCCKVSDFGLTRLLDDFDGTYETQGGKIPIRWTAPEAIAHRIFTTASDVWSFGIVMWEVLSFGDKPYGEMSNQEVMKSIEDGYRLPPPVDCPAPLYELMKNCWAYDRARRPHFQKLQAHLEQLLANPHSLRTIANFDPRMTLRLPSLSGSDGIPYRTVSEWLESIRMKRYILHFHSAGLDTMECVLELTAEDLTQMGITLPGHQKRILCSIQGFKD

[5] = target: T3, Ephrin type-A receptor 1 (Homo sapiens); conditions: at 10 µM
[6] = target: Ephrin type-A receptor 2 (Homo sapiens) (UniProt P29317); conditions: at 1 µM
Sequence of Ephrin type-A receptor 2 (Homo sapiens) (P29317 whole entry): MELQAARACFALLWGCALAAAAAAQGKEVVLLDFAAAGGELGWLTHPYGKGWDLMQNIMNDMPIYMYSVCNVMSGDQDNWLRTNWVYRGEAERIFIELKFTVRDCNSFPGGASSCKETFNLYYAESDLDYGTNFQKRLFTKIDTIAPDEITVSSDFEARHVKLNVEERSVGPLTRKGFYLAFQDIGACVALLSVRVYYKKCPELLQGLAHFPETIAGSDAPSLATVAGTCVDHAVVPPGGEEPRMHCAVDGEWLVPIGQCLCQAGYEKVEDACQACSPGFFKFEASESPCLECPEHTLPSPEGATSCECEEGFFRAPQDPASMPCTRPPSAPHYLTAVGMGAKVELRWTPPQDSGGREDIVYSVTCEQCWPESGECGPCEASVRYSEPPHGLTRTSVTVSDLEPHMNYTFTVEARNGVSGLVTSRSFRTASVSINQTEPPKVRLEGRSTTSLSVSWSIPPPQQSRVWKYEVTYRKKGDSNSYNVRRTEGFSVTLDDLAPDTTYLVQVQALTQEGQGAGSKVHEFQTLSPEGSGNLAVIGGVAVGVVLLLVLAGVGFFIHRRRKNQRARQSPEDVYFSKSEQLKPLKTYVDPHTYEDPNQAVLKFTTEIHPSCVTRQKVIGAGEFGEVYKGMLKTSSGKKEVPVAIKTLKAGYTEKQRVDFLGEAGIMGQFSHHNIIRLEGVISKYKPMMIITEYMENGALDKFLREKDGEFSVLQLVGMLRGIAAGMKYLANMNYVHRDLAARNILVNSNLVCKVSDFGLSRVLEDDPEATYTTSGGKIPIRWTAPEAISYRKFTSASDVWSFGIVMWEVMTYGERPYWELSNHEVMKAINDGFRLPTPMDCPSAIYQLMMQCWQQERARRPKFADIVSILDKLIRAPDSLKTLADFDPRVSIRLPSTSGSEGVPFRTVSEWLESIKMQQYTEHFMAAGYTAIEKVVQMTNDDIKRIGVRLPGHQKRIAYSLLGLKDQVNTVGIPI

[7] = target: Ephrin type-A receptor 2 (Homo sapiens) (UniProt P29317); conditions: at 10 µM
[8] = target: T4, Ephrin type-A receptor 3 (Homo sapiens) (UniProt P29320); conditions: at 1 µM
T4 sequence (whole entry): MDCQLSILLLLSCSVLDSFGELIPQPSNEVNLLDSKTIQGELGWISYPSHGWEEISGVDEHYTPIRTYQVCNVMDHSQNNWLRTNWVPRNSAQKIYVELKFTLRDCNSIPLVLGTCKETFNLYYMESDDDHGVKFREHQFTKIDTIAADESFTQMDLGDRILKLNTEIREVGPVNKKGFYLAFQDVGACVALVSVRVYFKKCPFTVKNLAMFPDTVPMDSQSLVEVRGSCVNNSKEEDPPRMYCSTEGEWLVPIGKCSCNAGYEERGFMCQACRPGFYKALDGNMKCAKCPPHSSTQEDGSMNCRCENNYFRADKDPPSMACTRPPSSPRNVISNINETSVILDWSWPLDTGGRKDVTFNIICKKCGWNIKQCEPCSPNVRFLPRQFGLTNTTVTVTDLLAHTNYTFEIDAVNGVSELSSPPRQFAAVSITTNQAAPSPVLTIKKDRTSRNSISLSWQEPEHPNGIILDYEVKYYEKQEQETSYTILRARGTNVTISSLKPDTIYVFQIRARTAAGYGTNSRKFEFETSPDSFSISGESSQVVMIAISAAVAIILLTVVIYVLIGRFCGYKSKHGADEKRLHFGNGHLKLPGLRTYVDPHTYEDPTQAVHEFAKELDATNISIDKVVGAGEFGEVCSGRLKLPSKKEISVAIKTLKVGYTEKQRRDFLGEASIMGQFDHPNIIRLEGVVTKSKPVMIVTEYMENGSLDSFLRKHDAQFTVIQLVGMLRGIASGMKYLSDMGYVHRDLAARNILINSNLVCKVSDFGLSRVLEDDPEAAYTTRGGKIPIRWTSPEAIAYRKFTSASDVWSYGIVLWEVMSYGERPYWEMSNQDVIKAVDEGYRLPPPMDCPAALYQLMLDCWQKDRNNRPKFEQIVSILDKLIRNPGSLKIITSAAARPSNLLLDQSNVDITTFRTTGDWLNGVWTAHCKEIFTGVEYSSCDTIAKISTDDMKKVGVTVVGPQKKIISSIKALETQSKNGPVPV

[9] = target: T4, Ephrin type-A receptor 3 (Homo sapiens); conditions: at 10 µM
[10] = target: Ephrin type-A receptor 5 (Homo sapiens) (UniProt P54756); conditions: at 1 µM
Sequence of Ephrin type-A receptor 5 (Homo sapiens) (P54756 whole entry): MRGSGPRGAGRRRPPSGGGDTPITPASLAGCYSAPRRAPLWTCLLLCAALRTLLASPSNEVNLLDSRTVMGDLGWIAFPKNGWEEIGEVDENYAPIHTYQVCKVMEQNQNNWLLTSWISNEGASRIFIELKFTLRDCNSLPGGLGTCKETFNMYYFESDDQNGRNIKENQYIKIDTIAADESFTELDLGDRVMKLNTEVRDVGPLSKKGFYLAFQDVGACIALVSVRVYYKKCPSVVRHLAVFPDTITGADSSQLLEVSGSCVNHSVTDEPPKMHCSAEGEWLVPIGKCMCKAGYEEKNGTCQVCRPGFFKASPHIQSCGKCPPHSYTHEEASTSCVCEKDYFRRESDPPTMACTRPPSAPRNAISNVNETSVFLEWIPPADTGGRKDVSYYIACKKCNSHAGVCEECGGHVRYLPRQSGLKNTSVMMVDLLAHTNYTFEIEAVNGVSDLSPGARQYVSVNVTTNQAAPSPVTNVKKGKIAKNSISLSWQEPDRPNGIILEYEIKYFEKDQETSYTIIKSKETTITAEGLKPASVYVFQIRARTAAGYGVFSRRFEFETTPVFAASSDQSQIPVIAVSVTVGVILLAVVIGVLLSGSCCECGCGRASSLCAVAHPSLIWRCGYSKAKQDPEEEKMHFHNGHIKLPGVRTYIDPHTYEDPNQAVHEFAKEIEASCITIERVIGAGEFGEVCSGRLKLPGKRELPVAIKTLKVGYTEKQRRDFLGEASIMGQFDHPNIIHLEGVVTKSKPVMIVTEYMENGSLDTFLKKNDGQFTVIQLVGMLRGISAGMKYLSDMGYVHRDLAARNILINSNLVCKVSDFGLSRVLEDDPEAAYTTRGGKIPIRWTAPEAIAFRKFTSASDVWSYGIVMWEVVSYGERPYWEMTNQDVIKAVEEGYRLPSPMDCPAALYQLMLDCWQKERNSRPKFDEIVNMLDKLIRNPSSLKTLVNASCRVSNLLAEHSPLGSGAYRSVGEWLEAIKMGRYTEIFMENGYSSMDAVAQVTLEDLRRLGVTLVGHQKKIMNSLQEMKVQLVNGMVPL

[11] = target: Ephrin type-A receptor 5 (Homo sapiens) (UniProt P54756); conditions: at 10 µM
[12] = target: Ephrin type-A receptor 7 (Homo sapiens) (UniProt Q15375); conditions: at 1 µM
Sequence of Ephrin type-A receptor 7 (Homo sapiens) (Q15375 28-998 limits assumed): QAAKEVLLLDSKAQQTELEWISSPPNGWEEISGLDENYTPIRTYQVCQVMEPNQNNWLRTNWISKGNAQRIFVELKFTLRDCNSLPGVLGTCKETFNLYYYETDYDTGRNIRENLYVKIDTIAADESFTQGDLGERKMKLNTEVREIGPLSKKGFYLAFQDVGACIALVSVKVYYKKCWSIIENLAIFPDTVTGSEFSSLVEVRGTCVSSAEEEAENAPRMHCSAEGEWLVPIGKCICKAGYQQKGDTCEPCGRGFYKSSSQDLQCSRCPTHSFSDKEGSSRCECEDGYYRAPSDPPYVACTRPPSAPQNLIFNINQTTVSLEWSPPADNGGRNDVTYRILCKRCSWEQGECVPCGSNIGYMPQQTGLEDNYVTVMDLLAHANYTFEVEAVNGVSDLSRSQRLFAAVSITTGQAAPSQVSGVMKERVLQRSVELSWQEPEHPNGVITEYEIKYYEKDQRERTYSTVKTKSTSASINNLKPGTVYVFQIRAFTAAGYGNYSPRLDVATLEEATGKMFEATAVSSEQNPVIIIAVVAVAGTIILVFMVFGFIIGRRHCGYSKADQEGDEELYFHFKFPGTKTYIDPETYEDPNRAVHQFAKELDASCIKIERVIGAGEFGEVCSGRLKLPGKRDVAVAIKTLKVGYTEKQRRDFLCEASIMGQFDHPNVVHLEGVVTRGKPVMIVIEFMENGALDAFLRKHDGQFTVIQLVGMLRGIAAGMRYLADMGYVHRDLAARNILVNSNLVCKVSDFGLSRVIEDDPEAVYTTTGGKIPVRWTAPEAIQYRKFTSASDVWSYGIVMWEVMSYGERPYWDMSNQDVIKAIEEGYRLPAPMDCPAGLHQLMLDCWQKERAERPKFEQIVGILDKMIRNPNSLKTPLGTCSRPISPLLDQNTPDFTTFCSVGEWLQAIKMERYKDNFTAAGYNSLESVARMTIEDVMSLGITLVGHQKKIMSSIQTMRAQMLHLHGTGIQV

[13] = target: Ephrin type-A receptor 7 (Homo sapiens) (UniProt Q15375); conditions: at 10 µM
[14] = target: T5, Ephrin type-A receptor 8 (Homo sapiens) (UniProt P29322); conditions: at 1 µM
T5 sequence (whole entry): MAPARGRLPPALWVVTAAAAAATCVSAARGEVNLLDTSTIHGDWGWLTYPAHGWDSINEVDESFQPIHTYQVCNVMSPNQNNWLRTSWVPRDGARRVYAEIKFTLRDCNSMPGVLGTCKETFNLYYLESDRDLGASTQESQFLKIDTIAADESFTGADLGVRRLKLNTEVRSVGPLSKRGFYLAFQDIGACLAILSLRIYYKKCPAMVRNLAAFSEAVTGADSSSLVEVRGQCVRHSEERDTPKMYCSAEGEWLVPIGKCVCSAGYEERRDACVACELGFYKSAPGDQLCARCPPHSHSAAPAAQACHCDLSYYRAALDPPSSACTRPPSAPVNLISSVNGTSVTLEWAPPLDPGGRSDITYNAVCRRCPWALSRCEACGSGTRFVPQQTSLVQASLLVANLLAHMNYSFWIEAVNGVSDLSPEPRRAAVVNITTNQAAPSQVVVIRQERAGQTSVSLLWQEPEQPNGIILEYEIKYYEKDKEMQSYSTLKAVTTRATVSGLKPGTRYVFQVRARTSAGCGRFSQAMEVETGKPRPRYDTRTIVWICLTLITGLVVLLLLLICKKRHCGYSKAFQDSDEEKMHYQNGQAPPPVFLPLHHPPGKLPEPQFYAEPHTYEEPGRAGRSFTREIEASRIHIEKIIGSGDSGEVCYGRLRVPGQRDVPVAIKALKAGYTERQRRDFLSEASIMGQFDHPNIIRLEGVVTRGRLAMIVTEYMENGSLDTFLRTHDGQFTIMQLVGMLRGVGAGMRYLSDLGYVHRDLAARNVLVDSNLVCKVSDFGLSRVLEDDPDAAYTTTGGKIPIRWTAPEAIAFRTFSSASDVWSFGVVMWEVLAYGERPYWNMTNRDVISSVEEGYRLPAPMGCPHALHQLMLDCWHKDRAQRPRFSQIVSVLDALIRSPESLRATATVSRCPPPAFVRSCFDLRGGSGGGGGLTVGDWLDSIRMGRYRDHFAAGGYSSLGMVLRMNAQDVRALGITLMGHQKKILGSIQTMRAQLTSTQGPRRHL

[15] = target: T5, Ephrin type-A receptor 8 (Homo sapiens); conditions: at 10 µM
[16] = target: T6, Ephrin type-B receptor 1 (Homo sapiens) (UniProt P54762); conditions: at 1 µM
T6 sequence (whole entry): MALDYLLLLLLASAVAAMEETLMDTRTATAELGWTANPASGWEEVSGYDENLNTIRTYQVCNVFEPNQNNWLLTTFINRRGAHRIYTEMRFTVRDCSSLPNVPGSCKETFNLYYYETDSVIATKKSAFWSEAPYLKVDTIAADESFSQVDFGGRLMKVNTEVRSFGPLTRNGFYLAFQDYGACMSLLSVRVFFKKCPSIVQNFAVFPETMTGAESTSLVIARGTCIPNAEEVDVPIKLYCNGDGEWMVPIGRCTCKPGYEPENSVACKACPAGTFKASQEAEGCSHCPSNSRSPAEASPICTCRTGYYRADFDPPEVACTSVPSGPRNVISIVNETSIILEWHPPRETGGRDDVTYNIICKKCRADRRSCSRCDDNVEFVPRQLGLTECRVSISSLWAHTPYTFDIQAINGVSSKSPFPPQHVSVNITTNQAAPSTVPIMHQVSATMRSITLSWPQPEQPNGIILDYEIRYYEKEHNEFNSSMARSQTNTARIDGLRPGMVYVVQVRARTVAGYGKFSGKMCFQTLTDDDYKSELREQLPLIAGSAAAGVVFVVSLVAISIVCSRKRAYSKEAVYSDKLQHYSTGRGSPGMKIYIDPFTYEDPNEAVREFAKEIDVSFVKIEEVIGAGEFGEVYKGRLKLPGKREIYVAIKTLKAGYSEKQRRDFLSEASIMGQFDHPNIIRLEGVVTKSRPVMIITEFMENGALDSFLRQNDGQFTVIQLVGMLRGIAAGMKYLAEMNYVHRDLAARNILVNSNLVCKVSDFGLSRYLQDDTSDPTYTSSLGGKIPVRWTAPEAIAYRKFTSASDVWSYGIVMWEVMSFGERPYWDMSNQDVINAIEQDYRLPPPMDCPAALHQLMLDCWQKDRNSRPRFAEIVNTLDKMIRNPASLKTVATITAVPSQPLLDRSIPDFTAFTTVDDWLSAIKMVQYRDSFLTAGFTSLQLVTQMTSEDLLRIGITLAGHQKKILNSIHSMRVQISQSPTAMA

[17] = target: Ephrin type-A receptor 4 (Homo sapiens) (UniProt P54764); conditions: at 1 µM
Sequence of Ephrin type-A receptor 4 (Homo sapiens) (P54764 whole entry): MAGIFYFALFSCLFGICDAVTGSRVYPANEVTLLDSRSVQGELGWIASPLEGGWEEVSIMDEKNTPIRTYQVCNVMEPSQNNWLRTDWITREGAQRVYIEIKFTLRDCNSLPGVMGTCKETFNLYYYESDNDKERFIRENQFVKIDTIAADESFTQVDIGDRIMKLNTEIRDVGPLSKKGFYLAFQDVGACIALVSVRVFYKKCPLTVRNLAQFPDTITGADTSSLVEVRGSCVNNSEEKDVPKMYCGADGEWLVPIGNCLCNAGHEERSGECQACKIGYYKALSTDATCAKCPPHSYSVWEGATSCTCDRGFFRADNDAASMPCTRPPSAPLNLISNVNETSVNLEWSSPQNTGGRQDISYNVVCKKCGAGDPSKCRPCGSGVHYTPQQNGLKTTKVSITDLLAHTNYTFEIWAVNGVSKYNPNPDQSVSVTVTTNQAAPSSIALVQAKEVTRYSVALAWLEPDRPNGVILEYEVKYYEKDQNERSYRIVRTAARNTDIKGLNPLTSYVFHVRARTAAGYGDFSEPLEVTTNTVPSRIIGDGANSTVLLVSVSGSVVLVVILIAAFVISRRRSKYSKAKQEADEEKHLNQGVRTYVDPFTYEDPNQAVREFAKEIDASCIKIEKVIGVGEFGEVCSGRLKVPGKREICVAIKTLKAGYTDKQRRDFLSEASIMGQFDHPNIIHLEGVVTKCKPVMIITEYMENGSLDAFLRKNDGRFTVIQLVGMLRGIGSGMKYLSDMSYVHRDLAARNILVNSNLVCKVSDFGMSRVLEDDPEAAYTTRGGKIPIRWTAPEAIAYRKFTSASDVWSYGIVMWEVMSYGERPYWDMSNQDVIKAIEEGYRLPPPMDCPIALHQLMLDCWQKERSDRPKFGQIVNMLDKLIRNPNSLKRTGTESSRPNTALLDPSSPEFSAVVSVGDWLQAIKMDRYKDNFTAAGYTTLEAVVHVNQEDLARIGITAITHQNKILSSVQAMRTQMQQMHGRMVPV

[18] = target: Ephrin type-A receptor 4 (Homo sapiens) (UniProt P54764); conditions: at 10 µM

| SMILES | residual activity [1] [%] | residual activity [2] [%] | residual activity [3] [%] | residual activity [4] [%] | residual activity [5] [%] | residual activity [6] [%] | residual activity [7] [%] | residual activity [8] [%] | residual activity [9] [%] | residual activity [10] [%] | residual activity [11] [%] | residual activity [12] [%] | residual activity [13] [%] | residual activity [14] [%] | residual activity [15] [%] | residual activity [16] [%] | residual activity [17] [%] | residual activity [18] [%] |
| --- | --- | --- | --- | --- | --- | --- | --- | --- | --- | --- | --- | --- | --- | --- | --- | --- | --- | --- |
| O=C1Nc2ccccc2/C1=C1/Nc2ccccc2/C1=N\OCCC(O)CO (stereo not given) | 3 | 70 | 52 | 43 | 42 | 54 | 14 | 41 | 6 | 59 | 23 | 58 | 10 | 72 | 32 | 56 | – | – |
| Cn1nc2c3c(cccc31)C(=O)c1ccccc1-2 | 20 | 91 | 75 | 88 | 68 | 92 | 97 | 88 | 73 | 110 | 99 | 95 | 88 | 94 | 81 | 94 | – | – |
| N#CC(C#N)=C(N)/C(C#N)=C/c1ccc(O)cc1 | – | 85 | 93 | – | – | – | – | – | – | 125 | 96 | 91 | 81 | – | – | – | – | – |
| CO[C@H]1C[C@@H]2CC[C@@H](C)[C@@](O)(O2)C(=O)C(=O)N2CCCC[C@H]2C(=O)O[C@H]([C@H](C)C[C@@H]2CC[C@@H](O)[C@H](OC)C2)CC(=O)[C@H](C)/C=C(\C)[C@@H](O)[C@@H](OC)C(=O)[C@H](C)C[C@H](C)/C=C/C=C/C=C/1C | 149 | 99 | 101 | 84 | 65 | 110 | 120 | 103 | 129 | 112 | 116 | 100 | 92 | 96 | 119 | 101 | 104 | 100 |
| CC(=O)c1ccc(N2CCOCC2)cc1O | – | 108 | 92 | 94 | 110 | 102 | – | 107 | 94 | – | 101 | 101 | 90 | 100 | 93 | 93 | – | 104 |
